Compounds with a hit are over-represented: about 2.8% of the library has one in this group of screens.
Giardia kill – kills Giardia lamblia; Giardia lamblia trophozoite viability; activity change, % at 7.66 µM, hits read low; 340,000 compounds, 0.15% hits; in the data active = activity change below about -80%; inconclusive = between about -30% and that limit;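 also: parasites exposed to compound for two days anaerobically before the ATP read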
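Compounds were tested on trophozoites seeded at 100 cells/well and held 48 hrs at 37 deg C anaerobically. An ATP-based luminescent kit measured the remaining live cells.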
B2AR arrestin – agonists driving beta-arrestin recruitment to human beta2-adrenergic receptor; P07550; beta-arrestin recruitment to beta2AR, cell-based reporter; Potency, µM (titrated, usually from 46.1 µM), most hits filed as activators; 330,000 compounds, 0.02% hits; AID 492947; active = well fitted activation curve with a large enough effect; inconclusive = small, poorly fitted or top-dose-only effect; also: nearly all actives have a fitted effect of over 65% in size
DRD3 antagonist – D3 dopamine receptor (human) antagonism; P35462; D3R cells, DiscoveRx beta-arrestin luminescence, antagonist mode; hits give low values; max response, negative = inhibition, %; 360,000 compounds, 2.5% hits; AID 652054; in the data active = max response below about -50%; inconclusive = no clear call, values can overlap the other calls
Target sequence (P35462 whole entry, looked up): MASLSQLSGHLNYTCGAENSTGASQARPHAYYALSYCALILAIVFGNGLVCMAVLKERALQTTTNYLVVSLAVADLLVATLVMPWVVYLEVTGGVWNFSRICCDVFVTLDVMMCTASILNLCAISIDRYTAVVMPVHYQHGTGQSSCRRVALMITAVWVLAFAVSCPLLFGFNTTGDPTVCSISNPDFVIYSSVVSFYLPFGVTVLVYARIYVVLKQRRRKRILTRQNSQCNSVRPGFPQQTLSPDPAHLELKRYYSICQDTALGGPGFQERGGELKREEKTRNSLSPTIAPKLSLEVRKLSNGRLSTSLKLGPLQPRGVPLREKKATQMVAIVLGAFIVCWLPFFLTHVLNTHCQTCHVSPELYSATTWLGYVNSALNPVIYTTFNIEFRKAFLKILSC
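Cells expressing the human receptor were seeded at 1500 cells/well, incubated overnight at 37 degrees C in 5% CO2, then exposed to library compounds with dopamine controls for 90 minutes at 37 degrees C before luminescent detection.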
DRD3 agonist – D3 dopamine receptor (human) agonism | P35462 | D3R DiscoveRx beta-arrestin cells, luminescence, 90 min | max activation, % | 410,000 compounds, 0.58% hits | AID 652048; in the data active = max activation above about 30%
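Cells at 1500/well, incubated overnight, then treated with pinned compounds (dopamine as control) for 90 min at 37 degrees C. DiscoveRx reagent added for 30 - 60 minutes at room temperature; luminescence read.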
Hits are given with their value; . = inactive; ? = inconclusive; / = no result shown.

SMILES	Giardia kill	B2AR arrestin	DRD3 antagonist	DRD3 agonist
O=C(O)c1cccc(Nc2ccc([N+](=O)[O-])c3nonc23)c1	.	.	-57.4	.
CN1CCCC(CC2c3ccccc3Sc3ccccc32)C1 (stereo not drawn)	.	.	-67.9	.
CCN(CC(=O)NCc1cccs1)C(=O)c1ccc([N+](=O)[O-])o1	-91	.	.	.
COc1ccc(C)cc1S(=O)(=O)N(CC(=O)N1CCOCC1)c1cc(C)cc(C)c1	.	.	.	.
COc1ccccc1C(=O)NCCN1CCN(c2ccccc2)CC1	.	.	.	41.7
COc1ccc(C2C(=O)N(C3CCCCCC3)CC(=O)N2Cc2ccccc2)cc1 (stereo not drawn)	/	/	/	.
CC(=O)NCCc1nc2cc(NS(=O)(=O)c3ccc(Cl)cc3)ccc2n1C	.	.	.	.
CC1C2CC(C(CN(C)C)/C2=N/O)C1(C)C (stereo not drawn)	.	.	.	.
COc1ccc(Cl)cc1-n1c(=S)sc2c(=O)[nH]c(SCC(=O)NCC3CCCO3)nc21 (stereo not drawn)	.	.	-58	.
Cc1cc(NC(=O)C2CCN(S(=O)(=O)c3ccc(Br)s3)CC2)ccc1Br	/	/	/	.
Cc1nc2sccn2c(=O)c1CCN1CCC(=C(c2ccc(F)cc2)c2ccc(F)cc2)CC1	.	/	-93.2	.
Cc1ccc(CSc2nnc3c(n2)OC2(Nc4ccccc4-3)C(=O)Nc3ccc(F)cc32)cc1 (stereo not drawn)	.	.	?	.
COc1cccc(-n2cc(C(=O)Oc3ccc(F)cc3)c3ccccc3c2=O)c1	/	/	/	.
COc1ccc(OC)c2sc(N(Cc3cccnc3)C(=O)c3ccco3)nc12	/	/	/	.
O=C(Cn1c(=O)c2cccn2c2cccnc21)NCCCN1CCN(c2ccc(F)cc2)CC1	.	.	-118	.
Cc1ccc(NC(=O)C(C)N=C2NS(=O)(=O)c3ccccc32)cc1F (stereo not drawn)	.	.	-56	.
OC(CN1CCN(c2ccccc2)CC1)c1c[nH]c2ccccc12 (stereo not drawn)	.	.	-54	.
COc1ccc(Cl)cc1NC(=O)c1cnc2sc(N3CCOCC3)nn2c1=O	/	/	/	.
O=C(CCN1C(=O)C2C3C=CC(C3)C2C1=O)N1CCN(c2ccccc2Cl)CC1 (stereo not drawn)	.	.	-80	.
C[C@H]1COC(=O)[C@H](Cc2ccc(F)cc2)C/C=C\C[C@H](CC(=O)NCCO)C(=O)N1	.	.	.	30.3
COc1cc(/C=N/n2c(-c3cc(C)[nH]n3)n[nH]c2=S)cc(OC)c1OC	.	.	-51	.
O=C(Cn1nnc(-c2ccccc2)n1)N/N=C/c1cc([N+](=O)[O-])ccc1O	.	.	-76.5	.
COc1ccc(OC)c(NC(=O)Cn2cnc3ccc(S(=O)(=O)N4CCC(C)CC4)cc3c2=O)c1	/	/	/	.
O=C(Cc1cccs1)N/N=C\c1ccc([N+](=O)[O-])s1	-85	.	.	.
O=C(NNC(=O)c1ccccc1-c1ccccc1C(=O)O)c1ccccc1	.	.	.	.
SMILES	Giardia kill	B2AR arrestin	DRD3 antagonist	DRD3 agonist
CCCC(=O)c1cc(O)c(O)cc1O	/	/	/	.
CCOc1ccc(Nc2nc(N)c(C(=O)c3ccccc3Cl)s2)cc1	/	/	/	70
O=C(NCCN1CCOCC1)c1csc2c1CCCCC2	.	.	-52	.
CCN(CC)S(=O)(=O)c1ccc2c(c1)N(CC(=O)NCCCN1CCN(c3cc(Cl)ccc3C)CC1)C(=O)CO2	/	/	/	.
O=[N+]([O-])c1cccc(/C=N/n2cnnc2)c1O	.	.	-55.0	.
COc1cc(SC)ccc1C(=O)OCC(=O)NC1CCCC1	.	.	.	.
COc1cc(/C=C/C(=O)N2C(=O)c3cccc(N)c3C2=O)cc(OC)c1OC	.	.	-82	.
COc1ccc(C(c2nnnn2C(C)(C)C)N2CCN(C/C=C/c3ccccc3)CC2)cc1 (stereo not drawn)	/	/	-67	.
COc1ccc(O)c(C(=O)/C=C/c2cc3ccccc3o2)c1	.	.	-62	.
Cc1ccc(Nc2nc(C)cc(C)n2)c(C(=O)O)c1	/	/	/	.
Cc1ccc(NC(=O)Cn2c(-c3ccc(F)cc3)cnc2SCC(=O)Nc2c(C)cccc2C)cc1	.	.	-70.8	.
Cc1nc2ccc(S(=O)(=O)N(CC(=O)Nc3cccc(F)c3)Cc3ccccc3)cc2s1	/	/	/	.
CCc1ccc(N2C(=O)C(Cl)=C(Nc3ccc(C(=O)N4CCCC4)cc3)C2=O)cc1	.	.	-57	.
CC(=O)c1ccc(S(=O)(=O)N2CCCC(N(C)CCc3ccccc3)C2)cc1 (stereo not drawn)	.	.	.	.
CCOc1ccc(N=NC2C(=O)N(C(N)=S)N=C2C)cc1 (stereo not drawn)	.	.	.	.
COc1cc(C2CC(=O)c3cnc(NC(=O)COc4ccccc4)nc3C2)cc(OC)c1OC (stereo not drawn)	.	.	.	36
COc1ccc(N=c2nc(-c3ccccc3)n(-c3ccc(C)cc3)s2)cc1	.	/	/	/
Cc1cccc(N=Nc2ccc(O)c3ncccc23)c1	.	.	-100.7	.
O=C(Cn1c(=O)n(-c2cccc(Cl)c2)c(=O)c2sc3ccccc3c21)N1CCCC1	/	/	/	.
Oc1ccc(-c2c(-c3ccsc3)sc3ccccc23)cc1	.	.	.	36
Clc1ccccc1/C=N/N1CCN(Cc2ccccc2)CC1	.	.	.	.
Fc1ccc(Nc2nnc(C(F)(F)F)s2)cc1Cl	.	.	.	.
COc1cccc(NC(=O)c2oc3ccccc3c2NC(=O)c2ccc(F)c(F)c2)c1	/	/	/	.
C[C@H](NCCc1ccc(O)cc1)[C@H](O)c1ccc(O)cc1	.	.	.	.
COc1ccc(OC)c(-c2nc(C(=O)NC3CCN(Cc4ccccc4)CC3)cc3c2[nH]c2ccccc23)c1	.	.	-124.8	.
CCOC(=O)c1ccc(S(=O)(=O)N2CCN(CC(=O)NC(=O)NC(C)(C)C)CC2)cc1	.	.	-71.5	.
O=C(O)c1ccccc1C1c2ccccc2Oc2ccccc21	.	/	-72	.
CCOc1ccc(/C=N/NC(=O)c2ccccc2Cl)cc1CN1CC2CC(C1)c1cccc(=O)n1C2 (stereo not drawn)	.	.	-85.1	.
NC(=O)CC[C@@H]1NC(=O)[C@@H]2CCCN2C(=O)c2cc([N+](=O)[O-])cc(I)c2NCCC[C@@H](C(N)=O)NC1=O	.	.	.	44
NC(=S)N/N=C/c1ccc(C23CC4CC(CC(C4)C2)C3)cc1	.	?	-89	.

Screening data deposited in PubChem BioAssay by National Center for Advancing Translational Sciences (NCATS).
